# Test results: PubChem BioAssay AID493216 (National Center for Advancing Translational Sciences (NCATS), 2011)
# Activity calls are given as the source filed them. Calls come from the whole dose curve.
# Target: Polyunsaturated fatty acid lipoxygenase ALOX12 (Homo sapiens) (UniProt P18054)
# Assay: Inhibitors of 12-hLO (12-human lipoxygenase): Cuvette-Based Hit Assay for Validation of Followup Compounds
# Conditions: purified 12-hLO, cuvette absorbance 234 nm
# Method: The enzyme activity of 12-hLO was determined by a direct measurement of product formation by monitoring the absorbance at 234 nm in a 2 mL cuvette. IC50 values of inhibitors were obtained by measuring the enzymatic rate at a variety of concentrations (Carroll et al, Segraves et al). This assay was used to validate actives or inconclusive putative inhibitors identified in the primary screen (see related BioAssay AIDs). Assay Provider: Holman, T.R., University of California, Santa Cruz Screening Center PI: Austin, Christopher P. Screening Center: NIH Chemical Genomics Center
# For control experiments, 2 mL of substrate buffer (10 uM arachidonic acid / 25 mM HEPES / 0.01% (v/v) Triton X-100, pH 8.0) was aliquoted in a cuvette with a magnetic stir bar. After equilibrium was ensured, an aliquot of inhibitor solvent was added (DMSO), and equilibrium was once again assured. The reaction was started by adding enzyme to the cuvette and the reaction was followed until completed. The inhibition experiments were performed as above, except the actual inhibitory compound was added instead of vehicle. To achieve an IC50, typically 5 concentrations of the inhibitor were studied. If the inhibitor concentration was constant, then five different reaction volumes were used. […] 3; No change in absorbance ensured. […] 5; No change in absorbance ensured. […]
# Polyunsaturated fatty acid lipoxygenase ALOX12 (Homo sapiens), sequence (P18054 whole entry, looked up): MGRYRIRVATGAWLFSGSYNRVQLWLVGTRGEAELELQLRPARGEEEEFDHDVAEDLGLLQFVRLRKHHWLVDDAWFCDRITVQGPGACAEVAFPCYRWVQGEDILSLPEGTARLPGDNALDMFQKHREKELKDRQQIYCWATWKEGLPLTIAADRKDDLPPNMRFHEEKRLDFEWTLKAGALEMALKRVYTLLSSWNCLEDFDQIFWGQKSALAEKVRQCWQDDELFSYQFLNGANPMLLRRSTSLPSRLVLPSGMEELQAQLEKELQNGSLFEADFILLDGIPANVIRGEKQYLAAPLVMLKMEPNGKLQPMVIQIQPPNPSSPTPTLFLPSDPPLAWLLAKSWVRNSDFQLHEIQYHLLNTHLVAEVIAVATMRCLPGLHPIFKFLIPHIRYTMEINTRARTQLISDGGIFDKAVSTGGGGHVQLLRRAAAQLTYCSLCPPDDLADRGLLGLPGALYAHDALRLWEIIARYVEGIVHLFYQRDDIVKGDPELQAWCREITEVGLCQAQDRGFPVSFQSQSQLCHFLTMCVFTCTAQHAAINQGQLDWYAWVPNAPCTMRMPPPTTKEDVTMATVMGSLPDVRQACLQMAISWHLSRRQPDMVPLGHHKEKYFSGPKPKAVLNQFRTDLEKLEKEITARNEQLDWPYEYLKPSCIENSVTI
smiles,measurement,value
CC(Oc1ccc(Cl)cc1Cl)C(=O)Nc1ccc(S(=O)(=O)Nc2cnc3ccccc3n2)cc1 (stereo unspecified),Potency,22.6 µM (active)
